The list is not random: actives were taken first. Their share in the collection is about 9%.
Lamin A splicing – qHTS Assay for Modulators of Lamin A Splicing | HeLa LMNA splicing GFP/RFP minigene ratio, 48 h | Potency, µM (highest dose often 46.1 µM), for the others: top-dose ratio change, negative = inhibition, actives largely listed as inhibitors | 200,000 compounds, 0.01% hits | AID 1487, 2009; active = well fitted inhibition curve with a large enough effect in the signal ratio, with a control signal flat, not every such curve was filed as active; inconclusive = small, poorly fitted or top-dose-only effect, or effect the other way, or a change in a side signal; the % refers to the signal ratio; note: % is set by controls: 0 for no effect and ±100 for the full control effect
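S3 HeLa stable clones carrying a lamin A-EGFP splicing minigene plus DsRed2 were seeded at 600 cells/well in Opti-MEM with 2% FBS, pin-dosed and incubated 48 h at 37°C. Acumen cytometry (488 nm) gave the GFP/RFP total-intensity ratio.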
HTT aggregate – qHTS Multiplex Assay to Identify Dual Action Probes in a Cell Model of Huntington: Aggregate Formation (GFP). PC12 HttQ103-GFP aggregates, Acumen cytometry, 40 h. Potency, µM (series often up to 46.1 µM), inactives show top-dose activity change, negative = inhibition, most hits filed as inhibitors. 220,000 compounds, 1.1% hits. AID 1688, 2009; note: % is set by controls: 0 for no effect and ±100 for the full control effect; nearly all actives have a fitted effect of over 60% in size
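Aggregate formation scored by laser-scanning cytometer (488 excitation, 500–530 emission) in lysed PC12 cells expressing Q103-GFP after 100 nM tebufenozide induction; library tested in dose series, with ATPLite reagent added in the multiplex.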
ALDH1A1 block – qHTS Assay for Inhibitors of Aldehyde Dehydrogenase 1 (ALDH1A1); Aldehyde dehydrogenase 1A1 (Homo sapiens), P00352; Purified ALDH1A1, NADH fluorescence, propionaldehyde substrate; Potency, µM (top dose mostly 75.3 µM), for the others: top-dose activity, negative = inhibition, usual class: inhibitors; 220,000 compounds, 7.3% hits; AID 1030, 2008; active = well fitted inhibition curve with a large enough effect, not every such curve was filed as active; inconclusive = small, poorly fitted or top-dose-only effect, or another doubt; inactive = no such curve, though single readings can be large or run the other way;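 note: plate controls were no enzyme wells and a reference inhibitor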
Target sequence (P00352 whole entry, looked up): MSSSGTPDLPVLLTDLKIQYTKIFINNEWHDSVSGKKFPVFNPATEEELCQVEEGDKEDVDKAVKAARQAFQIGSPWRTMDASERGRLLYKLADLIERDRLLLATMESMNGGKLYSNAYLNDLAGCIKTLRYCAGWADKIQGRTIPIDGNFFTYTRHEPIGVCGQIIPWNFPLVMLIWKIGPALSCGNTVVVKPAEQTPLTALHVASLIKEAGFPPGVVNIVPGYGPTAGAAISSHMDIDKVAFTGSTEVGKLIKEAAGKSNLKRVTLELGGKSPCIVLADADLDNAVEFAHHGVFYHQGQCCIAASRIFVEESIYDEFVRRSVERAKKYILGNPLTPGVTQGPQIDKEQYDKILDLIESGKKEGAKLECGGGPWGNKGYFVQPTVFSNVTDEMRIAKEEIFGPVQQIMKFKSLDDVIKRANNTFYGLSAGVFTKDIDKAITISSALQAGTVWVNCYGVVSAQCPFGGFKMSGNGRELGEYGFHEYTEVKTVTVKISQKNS
HTT cytoprotect – qHTS Multiplex Assay to Identify Dual Action Probes in a Cell Model of Huntington: Cytoprotection (ATP). PC12 HTT-Q103 induced, cytoprotection, ATP luminescence, 40 h. Potency, µM (series often up to 56.4 µM), without a hit: cytoprotection (ATP increase), most hits filed as activators. 230,000 compounds, 0.14% hits. AID 1471, 2008; note: % of control where 0% means no effect; nearly all actives have a fitted effect of over 45% in size
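Rat PC12, Q103 Htt exon1-GFP fusion, ecdysone promoter; tebufenozide inducer 100 nM final; compound titration; qHTS, 1500 cells/well; ATPlite luminescent read.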
HPGD block – qHTS Assay for Inhibitors of HPGD (15-Hydroxyprostaglandin Dehydrogenase); purified HPGD, NADH fluorescence kinetic, PGE2 substrate; Potency, µM, inactives show top-dose activity change, negative = inhibition, actives largely listed as inhibitors; 150,000 compounds, 4.3% hits; AID 894, 2007; 15-hydroxyprostaglandin dehydrogenase [NAD(+)] (Homo sapiens), P15428; active = well fitted inhibition curve with a large enough effect, not every such curve was filed as active; inconclusive = small, poorly fitted or top-dose-only effect, or another doubt; inactive = no such curve, though single readings can be large or run the other way; note: % is set by controls: 0 for no effect and ±100 for the full control effect
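NADH formation kinetics: reaction with 30 uM PGE2 and 1 mM NAD+ (final), 20 nM enzyme, Tris-HCl pH 8 with Tween 20, after 15 min compound preincubation at room temperature. Fluorescence change, last versus first of five reads.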
KinaseGlo FLuc – Counterscreen for Luciferase (Kinase-Glo TM) Inhibition | Luciferin 4-monooxygenase (Photuris pensylvanica), Q27757 | Kinase-Glo luciferase, ATP luminescence, 8 min | Potency, µM (doses to about 38.3 µM), for the others: at the highest dose activity change, negative = inhibition, usual class: inhibitors | 200,000 compounds, 0.28% hits; note: % is set by controls: 0 for no effect and ±100 for the full control effect; nearly all actives have a fitted effect of over 60% in size
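Light output from Kinase-Glo luciferase with luciferin and 10 uM ATP in 50 mM imidazole pH 7.2, KCl, MgCl2, Tween 20, BSA; compound pin-delivered, 8-min ambient incubation, then luminescence read.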
An asterisk follows results filed as active; ? = inconclusive; . = not tested or not shown; ! = a repeat was not active; [ ] = remark or other dose. Unless noted, calls come from the whole dose curve; as a rule, active = well fitted curve in the direction sought with a large enough effect; inconclusive = small, poorly fitted or top-dose-only effect, or another doubt; inactive = no such curve, though single readings can be large; an effect the other way counts as inactive or inconclusive. Potency is the fitted concentration of half-maximal effect.

SMILES | Lamin A splicing | HTT aggregate | ALDH1A1 block | HTT cytoprotect | HPGD block | KinaseGlo FLuc
Nc1cccc2nsnc12 | . | -20%[9.22 µM] | . | 16%[10 µM] | . | .
O=C(Nc1ccccc1)N1CCC2(CC1)CCN(C(=O)c1cnccn1)CC2 | . | . | -7% | 3.5µM* | -6% | -2%
CCN(CC)c1ccc(/C=c2\sc3nnc(-c4ccccc4Cl)n3c2=O)cc1 | 4% | -7% | -6% | -20% | -6% | -8%
CN(Cc1ccco1)c1nc(-c2cccnc2)nc2ccccc12 | ? | . | 32µM* | 4% | . | .
Cc1ccc(N=C2C(=S)N(c3ccc(C)cc3)C(=N)N2/N=C/c2ccc(Cl)cc2)cc1 | -12% | -17% | ? | 24%[10 µM] | 35µM* | -10%
O=C(c1ccco1)N1CCN(C(=O)c2cc3c(=O)oc4ccccc4c3s2)CC1 | -3% | 17% | 8% | -13% | -16% | -2%
N#Cc1cnn(-c2nc(SCc3ccccc3)nc3sc4c(c23)CCCC4)c1N | 19% | -5% | 8.9µM* | -46% | -24% | 1%
O=C1NC(=O)/C(=C\c2ccc(Oc3ccc([N+](=O)[O-])cn3)cc2)S1 | ? | 10% | ? | -2%[1.9 µM] | 13µM* | -1%
CC(=O)C(CC(=O)N1CCCc2ccccc21)C(=O)Nc1ccc(F)cc1 (centres undefined) | -5% | -5% | -6% | 13% | -7% | -3%
Cc1nn(CC(=O)N2c3ccccc3NC(=O)C2(C)C)c(C)c1[N+](=O)[O-] | 5%[46 µM] | 24% | 0% | 0% | . | 3%
Oc1cc2c(cc1O)C1c3ccc(O)c(O)c3OCC1(O)C2 (centres undefined) | . | 10%[9.22 µM] | 11µM*! | -344% | 1.1µM* | ?
O=C(CNS(=O)(=O)c1ccccc1)OCC(=O)c1ccc([N+](=O)[O-])cc1 | -12% | 2% | 1.1µM* | -15%[10 µM] | -4% | 4%
CS(=O)(=O)N(CC(=O)NCCSCc1ccco1)c1ccc2c(c1)OCO2 | 28%[46 µM] | -3%[9.22 µM] | ? | 8%[10 µM] | . | 0%
O=C(Nc1ccc2oc(-c3ccc(F)cc3)nc2c1)c1ccccc1F | 9% | 7% | ? | -23% | ? | 0%
CC(NC(=S)NCCCN1CCOCC1)C1CC2CCC1C2 (centres undefined) | -27%[46 µM] | -23% | -6% | 4%[10 µM] | . | 1%
COc1ccc2c(c1)c(CC(=O)O)c(C)n2Cc1ccc(Cl)cc1 | ? | . | 25µM* | 19%[1.9 µM] | -17% | -12%
CCCSc1nnc(-c2cnn(-c3ccccc3)c2-n2cccc2)n1C | 20% | ? | ? | -12% | 18µM* | 0%
CCn1c2c(c(=O)n3ncc(C(=O)Nc4cc(Cl)ccc4C)c13)CN(Cc1ccc(OC)cc1)CC2 | -24%[46 µM] | . | . | . | . | .
COc1cc(C(=S)N2CCCCC2)ccc1OCC(=O)N1CCCC1 | -2% | -16% | 22µM* | -27% | -6% | 1%
Cc1ccc(S(=O)(=O)/C(C#N)=C/c2c(N3CC(C)OC(C)C3)nc3c(C)cccn3c2=O)cc1 (centres undefined) | 0% | 0% | ? | 1% | 2.2µM* | -4%
CCOc1ccc(NC(=O)CCSc2ccc3ccccc3n2)cc1 | 19% | 4% | -12% | -16%[10 µM] | -13% | 3%
CCNc1ncc2nc(CCc3ccccc3)c(=O)n(C3CC3)c2n1 | -13% | . | ? | -43% | . | .
CCN1CCCc2cc(CN(CCN3CCOCC3)C(=S)Nc3ccc(OC)c(OC)c3)ccc21 | 8%[46 µM] | 1% | 3.2µM* | -72% | . | 0%
CC(C)(C)C(=O)Nc1nc2c(s1)CN(Cc1ccccc1)CC2 | -27%[46 µM] | -11% | 32µM* | -9% | . | 0%
Cc1ccc(C(=O)N/N=C/c2cn(Cc3ccccc3)c3ccccc23)cn1 | . | 9%[9.22 µM] | 13µM* | 3%[10 µM] | . | .
